Hits are enriched below; roughly 0.28% of the tested compounds scored in any of these assays.
PGK_inhibitor – qHTS Assay to Find Inhibitors of Phosphoglycerate Kinase; 0.043% of 380,000 active; PGK/GAPDH coupled, Kinase-Glo luminescence, 60 min; Phosphoglycerate kinase, glycosomal (Trypanosoma brucei brucei), P07378; Potency, µM (top dose mostly 57.5 µM), inactives show at the highest dose activity change, negative = inhibition, usual class: inhibitors; further: potency means the concentration at half of the fitted maximal effect; on the % scale 0 is the no-effect control and ±100 the full control effect; nearly all actives have a fitted effect of over 60% in size
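Recombinant glycosomal PGK reaction used 1,3-bisphosphoglycerate generated in-well by GAPDH (100nM final) in 100mM TEA pH 7.6, 5mM MgCl2, 0.01% Tween-20. After 60 minutes at room temperature, ATP was read by Kinase-Glo Plus luminescence end-point.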
PI4K2A_block – qHTS for small molecular inhibitors of PI4K2A; AID 1346378, 2018; Phosphatidylinositol 4-kinase type 2-alpha (Homo sapiens), Q9BTU6; purified PI4K2A, ADP-Glo luminescence, 1 h; active compounds read low; activity change, negative = inhibition, % at 76.9 µM; 0.13% of 420,000 active; in the data active means activity change below about -50%; inconclusive means mostly about -30% to -49%;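 further: -100% = wells without enzyme as full effect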
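Compounds are screened against recombinant PI4K2A using PI as substrate and ATP, the latter dispensed at 300 microM. Reactions run one hour at ambient temperature before ADP-Glo detection; full inhibition defined by wells lacking enzyme.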
Tb_PFK_inh-1 – qHTS Assay to Find Inhibitors of T. brucei phosphofructokinase. ATP-dependent 6-phosphofructokinase (Trypanosoma brucei brucei), O15648. T. brucei PFK, ADP-Glo luminescence. Potency, µM (titrated, usually from 57.5 µM), for the others: at the highest dose activity, negative = inhibition, usual class: inhibitors. 0.17% of 330,000 active;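 further: potency means the concentration at half of the fitted maximal effect; 0% = uninhibited 1x PFK enzyme wells and -100% = no-enzyme wells; nearly all actives have a fitted effect of over 60% in size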
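1.25 nM PFK with 0.5 mM F6P and 0.1 mM ATP in 0.1 M TEA pH 8.0, 5 mM MgCl2, incubated 45 min at room temperature; ADP measured by ADP-Glo luminescence; compounds titrated up to 57 uM.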
USP2a_inh – qHTS Assay for Inhibitors of Ubiquitin-specific Protease USP2a Using CHOP2 as the Reporter; Potency, µM (top dose mostly 38.3 µM), for inactives: at the highest dose activity change, negative = inhibition, actives largely listed as inhibitors; Ubiquitin carboxyl-terminal hydrolase 2 (Homo sapiens), O75604; USP2 core, Ub-CHOP2 coupled fluorogenic reporter, 485/531; 0.01% of 330,000 active; AID 463254, 2010;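 further: potency means the concentration at half of the fitted maximal effect; plate controls were DMSO wells for no effect and full inhibition by NEM control for full effect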
Target sequence (O75604 whole entry, looked up): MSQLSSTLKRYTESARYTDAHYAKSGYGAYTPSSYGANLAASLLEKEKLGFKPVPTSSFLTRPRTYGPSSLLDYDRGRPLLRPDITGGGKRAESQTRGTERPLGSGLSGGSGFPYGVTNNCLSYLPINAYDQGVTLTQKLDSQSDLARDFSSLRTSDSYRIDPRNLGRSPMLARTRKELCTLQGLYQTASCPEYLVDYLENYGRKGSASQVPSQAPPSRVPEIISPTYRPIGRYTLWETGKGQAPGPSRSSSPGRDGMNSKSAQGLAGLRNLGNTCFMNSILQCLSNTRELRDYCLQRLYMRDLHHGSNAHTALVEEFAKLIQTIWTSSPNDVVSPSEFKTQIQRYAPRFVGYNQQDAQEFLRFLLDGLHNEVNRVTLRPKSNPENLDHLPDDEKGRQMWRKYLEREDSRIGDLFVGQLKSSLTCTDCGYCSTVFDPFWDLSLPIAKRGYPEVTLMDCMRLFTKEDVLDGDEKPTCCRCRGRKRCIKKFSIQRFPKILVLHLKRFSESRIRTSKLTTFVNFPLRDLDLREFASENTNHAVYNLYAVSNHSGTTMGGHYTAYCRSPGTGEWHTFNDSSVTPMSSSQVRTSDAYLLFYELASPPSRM
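Deubiquitinase activity read as fluorescence (485/531 nm) after Ub-CHOP2 cleavage activates the enterokinase reporter on its substrate; USP2 core 10nM, Ub-CHOP2 and substrate 25nM each, 30min compound preincubation then 60min RT; data normalized to NEM, curves fitted.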
Pin1_inhibitor – qHTS Assay to Find Inhibitors of Pin1 | Peptidyl-prolyl cis-trans isomerase NIMA-interacting 1 (Homo sapiens), Q13526 | Pin1 FP peptide displacement, HiFluor488, 10 min | Potency, µM (highest dose often 115 µM), for inactives: top-dose activity, negative = inhibition, usual class: inhibitors | 0.009% of 390,000 active | AID 504891, 2011; active means well fitted inhibition curve with a large enough effect in the polarisation, with a control signal flat, not every such curve was filed as active; inconclusive means small, poorly fitted or top-dose-only effect, or effect the other way, or a change in a side signal; inactive means no such curve, though single readings can be large or run the other way; the % refers to the polarisation; further: potency means the concentration at half of the fitted maximal effect; on the % scale 0 is the no-effect control and ±100 the full control effect
Tb_PFK_KinaseGlo – Tb PFK orthogonal confirmatory assay using ATP depletion (Kinase-Glo Plus) as an alternative measure of Tb PFK activity: Hit Validation. shares compounds with Tb_PFK_inh-1. Tb PFK enzyme, ATP depletion, Kinase-Glo Plus luminescence. Potency, µM (top dose mostly 57.5 µM), for the others: top-dose inhibition. 47% of 1,100 active. AID 504636, 2011; calls by dose curve; further: potency means the concentration at half of the fitted maximal effect; nearly all actives have a fitted effect of over 60% in size
Tb_PFK_inh-2 – Inhibitors of T. brucei phosphofructokinase: Hit Validation; AID 504637, 2011; Potency, µM (top dose mostly 57.5 µM), for inactives: at the top dose activity change, negative = inhibition, usual class: inhibitors; 41% of 1,100 active; purified T. brucei PFK, ADP-Glo luminescence, 45 min; shares compounds with Tb_PFK_inh-1;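 further: potency means the concentration at half of the fitted maximal effect; plate controls were full PFK enzyme control for no effect and no enzyme control for full effect; nearly all actives have a fitted effect of over 60% in size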
Numbers without * were called inactive; i = inactive; ? = inconclusive; / = no result given. Unless noted, the call rests on the fitted dose curve; in most records, active means well fitted curve in the direction sought with a large enough effect; inconclusive means small, poorly fitted or top-dose-only effect, or another doubt; inactive means no such curve, though single readings can be large; an effect the other way counts as inactive or inconclusive.

SMILES PGK_inhibitor PI4K2A_block Tb_PFK_inh-1 USP2a_inh Pin1_inhibitor Tb_PFK_KinaseGlo Tb_PFK_inh-2
Nc1c2c(=O)oc(-c3ccccc3)cc2nn1-c1ccccc1 -3% -2 1% 0% 0% / /
COCCNC(=O)/C(C#N)=C/c1cccc(/C=C(\C#N)C(=O)NCCOC)c1 -6% -13 1% 1% 1% / /
COc1ccc(C(=O)O)cc1COc1ccc(NC(C)=O)cc1 / / / / 0% / /
O=C(NCCN1CCOCC1)c1ccc(CSc2nc3ccncc3n2Cc2ccc(F)cc2)cc1 i -1 ? 1% 7% ? ?
Cc1cccc(N2CCN(C(=S)c3ccc([N+](=O)[O-])cc3)CC2)c1 -6% -5 ? -1% 5% 24µM* ?
O=C(O)CCCNc1ccc(S(=O)(=O)Nc2ccccc2C(=O)O)cc1C(=O)O / -3 ? 2% ? -26% ?
CSc1nc(=S)c2[nH]c(=S)[nH]c2[nH]1 -8% -6 ? 2% -21% 5.4µM* 19µM*
O=C(NCc1ccc(F)cc1)n1cc(P(=S)(c2ccccc2)c2ccccc2)c2ccccc21 / / / / 1% / /
O=C(O)CCN1C(=O)c2ccc(NC(=O)CSc3ccc(Cl)cc3)cc2C1=O -6% 1 ? 3% 1% ? ?
CCOCCOC(=O)/C=C/c1ccc(OC)cc1 / 0 / / / / /
Cc1ccc(NC(=O)CN(C)C(=O)c2cccc(-n3cccc3)c2)cc1 ? -16 ? 1% / ? ?
NC(=O)N/N=C1\c2ccccc2-c2c(C(N)=O)cccc21 -8% 109 ? 6% -3% 11% -4%
O=C(COC(=O)Cc1ccc(F)cc1)Nc1ccc2[nH]c(=O)[nH]c2c1 i 2 ? 0% 9% ? ?
NC(=O)c1cc2ccccc2o/c1=N/NC(=O)c1cccs1 -7% 2 ? 1% -1% / /
CCOC(=O)c1c(-c2ccc(OC)cc2)csc1/N=C/N(C)C i -1 2% 3% 6% / /
COc1ccc([C@H]2[C@H](c3ccccc3)C(=O)N2Cc2ccccc2)cc1COc1ccc(NC(C)=O)cc1 / / / / 51% / /
CCn1c(C)nc2cc(C(=O)N/N=C/c3cccc(OC)c3O)ccc21 -1% 7 5% -1% 4% / /
CN(C)C=Nc1ccc(Cl)c(Cl)c1 4% 2 27µM* 2% -2% 12% -8%
N[C@H](C(=O)O)c1ccc(O)cc1 / i / / / / /
CCNC(=O)c1sc(=S)n(CC)c1N i -14 -4% -13% -2% / /
Nc1cc(N)cc(C(=O)Nc2ccc3c(c2)C(=O)NC3=O)c1 i -1 ? 0% 4% ? ?
C=CCn1c(=O)[nH]c2cc(C(=O)N3CCN(c4ccc(C(C)=O)cc4)CC3)ccc2c1=O i -28 ? 8% ? ? ?
COc1cc(/C=C/c2sc3ccccc3[n+]2CCCS(=O)(=O)[O-])ccc1O ? ? 12µM* 0% ? -25% ?
